Test results from PubChem BioAssay AID720690 (Broad Institute, 2013).
Measured potencies and affinities stand elsewhere. Unmarked numbers belong to inactive results.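 The calls were made as follows: active = every repeat run showing a signal drop whose fitted half-maximal concentration is at most twice the top tested concentration; inconclusive = repeat runs disagree, or flat partial drop, or poor fit; inactive = the rest.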

Experiment: HEK293T cytotoxicity, dose response, cytotoxicity control for miR-122 modulator project, cell-based, activator set, cherry-pick (AID 720690);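 also: 0% = neutral control wells and -100% = MG132 cytotoxic control wells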
Conditions: HEK293T viability, CellTiter-Glo luminescence, 48 h; series mostly up to 26 µM; activity change, negative = cytotoxicity: at the top concentration

Row | Structure (SMILES) | activity change, negative = cytotoxicity
1 | C/C=C/c1ccc([C@H]2[C@H](CO)N[C@H]2CN(C)S(=O)(=O)c2ccccc2)cc1 | -14.5%
2 | CCCNC(=O)Nc1ccc2c(c1)C(=O)N(C)[C@@H]1CC[C@@H](CC(=O)NCC3CCCCC3)O[C@H]1CO2 | -5.32%
3 | C/C=C/c1ccc([C@@H]2[C@@H](CO)N(C(C)=O)[C@@H]2CN(CC)C(=O)CN(C)C)cc1 | -3.94%
4 | CN1C(=O)c2cc(NC(=O)c3cccc(F)c3)ccc2OC[C@@H]2O[C@H](CC(=O)O)CC[C@H]21 | 9.87%
5 | COc1cccc(NC(=O)N(C)C[C@@H]2Oc3ncc(C#Cc4ccncc4)cc3C(=O)N([C@@H](C)CO)C[C@H]2C)c1 | -11.6%
6 | CN1C(=O)c2cc(NC(=O)c3cccs3)ccc2OC[C@@H]2O[C@@H](CC(=O)NCCN3CCCCC3)CC[C@@H]21 | -7.8% [at 23.5 µM]
7 | O=C(CN1CCN(c2nc(-c3ccccc3)cs2)CC1)Nc1ccc2c(c1)OCO2 | -17.8%
8 | O=C(NC[C@@H]1[C@H](c2ccccc2)[C@@H](CO)N1Cc1cccnc1)c1ccccn1 | 35.7%
9 | O=C(NCCCN1CCCC1)c1ccc(CSCc2cccc(Cl)c2)o1 | -0.033%
10 | NC(=O)c1cn(-c2ccccc2)nc1-c1cc2ccccc2oc1=O | -23.6%
11 | CN(C)CCCNC(=O)C[C@H]1CC[C@H]2[C@H](COc3ccc(NS(C)(=O)=O)cc3C(=O)N2C)O1 | -23.2% [at 23.5 µM]
12 | CCCCCn1c(=O)[nH]c2cc(C(=O)NCCN3C(C)CCCC3C)ccc2c1=O (stereo not drawn) | -0.956%
13 | CN1C(=O)c2cc(NC(=O)Nc3ccccc3Cl)ccc2OC[C@H]2O[C@H](CC(=O)O)CC[C@@H]21 | 5.14%
